Compounds without any hit were thinned out: in the full panel of roughly 79,000, 15% have a hit. A number with no mark means an inactive call. Activity calls are given as the source filed them. No stated cut-off is given here; in the data, active means growth inhibition above about 70%; inactive means the rest.
What was measured:
[1] = NCI Yeast Anticancer Drug Screen. Data for the rad50 strain (AID 155);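 further: 0% = growth of vehicle-only cultures of the same strain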; settings: S. cerevisiae rad50 strain growth inhibition, stronger effect = higher value
Procedure, shortened: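 Cells are treated with compound, grown, and their growth is then scored against vehicle-only cultures of the same repair-deficient yeast strain.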

[2] = NCI Yeast Anticancer Drug Screen. Data for the mec2-1 strain (AID 157); settings: S. cerevisiae mec2-1 strain, stronger effect = higher value
Procedure, shortened: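 Yeast mec2-1 mutant treated with compound. Readout: growth inhibition vs vehicle controls.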

[3] = NCI Yeast Anticancer Drug Screen. Data for the sgs1 mgt1 strain (AID 161);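 further: 0% = growth of cultures given vehicle only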; settings: S. cerevisiae sgs1 mgt1 strain, stronger effect = higher value
Procedure, shortened: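 Read-out: growth inhibition vs vehicle controls. Cells: mutant yeast strain deficient in DNA damage repair.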

[4] = NCI Yeast Anticancer Drug Screen. Data for the cln2 rad14 strain (AID 165);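 further: 0% = growth equal to vehicle treated cultures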; settings: S. cerevisiae cln2 rad14 strain, stronger effect = higher value
Procedure, shortened: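 cln2 rad14 yeast strain; compound exposure; growth inhibition read vs vehicle controls.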

[5] = NCI Yeast Anticancer Drug Screen. Data for the bub3 strain (AID 167); settings: S. cerevisiae bub3 mutant strain, stronger effect = higher value
Procedure, shortened: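 Part of a panel of yeast mutants defective in DNA damage repair or cell cycle regulation. Each strain is grown with compound, and inhibition is calculated relative to solvent-treated cultures.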

[6] = NCI Yeast Anticancer Drug Screen. Data for the mlh1 rad18 strain (AID 175); settings: S. cerevisiae mlh1 rad18 strain growth inhibition, stronger effect = higher value
Procedure, shortened: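 Yeast w/ defined DNA-repair lesions; compound exposure; growth vs vehicle controls → % inhibition.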

[7] = at 5.0 µM (retest, dose inferred, filed as 0.5)
[8] = at 50.0 µM (retest, dose inferred, filed as 5.0)

Row | Structure (SMILES) | growth inhibition [1, 7] | growth inhibition [1, 8] | growth inhibition ([1]; at 50.0 µM) | growth inhibition [2, 7] | growth inhibition [2, 8] | growth inhibition ([2]; at 50.0 µM) | growth inhibition [3, 7] | growth inhibition [3, 8] | growth inhibition ([3]; at 50.0 µM) | growth inhibition [4, 7] | growth inhibition [4, 8] | growth inhibition ([4]; at 50.0 µM) | growth inhibition [5, 7] | growth inhibition [5, 8] | growth inhibition ([5]; at 50.0 µM) | growth inhibition [6, 7] | growth inhibition [6, 8] | growth inhibition ([6]; at 50.0 µM)
1 | CCCCCCCCCCCCN=C(N)N | 80% (active) | 98% (active) | 99.1% (active) | 72% (active) | 99% (active) | 99.3% (active) | 87% (active) | 99% (active) | 99% (active) | 59% | 98% (active) | 98.5% (active) | 96% (active) | 99% (active) | 99.4% (active) | 71% (active) | 98% (active) | 98.4% (active)
2 | C(=C/P(c1ccccc1)c1ccccc1)/P(c1ccccc1)c1ccccc1.C(=CP(c1ccccc1)c1ccccc1)P(c1ccccc1)c1ccccc1.[Pt] | 61% | 78% (active) | 84.4% (active) | 38% | 92% (active) | 90% (active) | 33% | 92% (active) | 82.7% (active) | 36% | 82% (active) | 86.2% (active) | 56% | 89% (active) | 86.8% (active) | 41% | 91% (active) | 83.4% (active)
3 | CC(=O)NC1C(S[As](C)C)OC(COC(C)=O)C(OC(C)=O)C1OC(C)=O (stereo not given) | 59% | 98% (active) | 91% (active) | 18% | 95% (active) | 92.4% (active) | 21% | 54% | 88.5% (active) | 12% | 73% (active) | 88.7% (active) | 55% | 98% (active) | 86.1% (active) | 44% | 98% (active) | 89.5% (active)
4 | O=c1oc2ccccc2c(O)c1C(c1ccc(/C=C/c2ccccc2)cc1)c1c(O)c2ccccc2oc1=O | 13% | 97% (active) | 87.2% (active) | 36% | 98% (active) | 90% (active) | 26% | 95% (active) | 81.7% (active) | 54% | 95% (active) | 77.5% (active) | 52% | 97% (active) | 76.7% (active) | 7% | 98% (active) | 91.3% (active)
5 | O=c1oc2ccccc2c(O)c1C(C/C(CCN1CCCC1)=N\Nc1ccccc1)c1ccccc1 (stereo not given) | 3% | 3% | 86.3% (active) | -2% | -2% | 80.7% (active) | 1% | 1% | 87.8% (active) | 8% | 8% | 81.3% (active) | -13% | -13% | 81.7% (active) | -6% | -6% | 83.9% (active)
6 | N#C[SH2+].N#C[SH2+].N#C[SH2+].N#C[SH2+].[Cu+2].c1ccc(C[P+](c2ccccc2)(c2ccccc2)c2ccccc2)cc1 | 14% | 87% (active) | 96.8% (active) | 5% | 95% (active) | 97.8% (active) | 21% | 91% (active) | 97.9% (active) | -8% | 82% (active) | 90.7% (active) | 5% | 90% (active) | 92.9% (active) | 45% | 97% (active) | 97.2% (active)
7 | CCC[CH2][Sn]([CH2]CCC)([S]C#N)[S]C#N | 95% (active) | 97% (active) | 89.3% (active) | 96% (active) | 97% (active) | 91% (active) | 93% (active) | 97% (active) | 90.5% (active) | 93% (active) | 97% (active) | 86% (active) | 96% (active) | 96% (active) | 89.1% (active) | 97% (active) | 97% (active) | 88% (active)
8 | CCOC(=O)C1C2OC(=O)C(C(=O)C2CN(CCCl)CCCl)C1C1CC=C(CC2=CCC(C3C4C(=O)OC(C(CN(CCCl)CCCl)C4=O)C3C(=O)OCC)CC2)CC1 (stereo not given) | 96% (active) | 97% (active) | 53.5% | 84% (active) | 99% (active) | 57.2% | 68% | 96% (active) | 57.1% | 93% (active) | 96% (active) | 54.1% | 49% | 97% (active) | 49.5% | 95% (active) | 98% (active) | 65.3%
9 | CCCCCCNC(=O)CI | -3% | 88% (active) | 42.7% | -2% | 91% (active) | 75.2% (active) | -5% | 87% (active) | 16.7% | -1% | 46% | -17.4% | 5% | 84% (active) | 59.2% | -3% | 93% (active) | 50.4%
10 | Fc1ccc(NP(=S)(Nc2ccc(F)cc2F)Nc2ccc(F)cc2F)c(F)c1 | 33% | 99% (active) | 99.2% (active) | 42% | 99% (active) | 99.3% (active) | 39% | 99% (active) | 99% (active) | 56% | 99% (active) | 98.7% (active) | 26% | 99% (active) | 98.8% (active) | 30% | 98% (active) | 99.2% (active)
